In PubChem BioAssay (NCATS):
Starred links: 1 amine or outer side, 2 acyl side, 3 side chain; linkers in the order of their positions; H or OH if unused. Positions of bridges follow the written chain, without caps; N, C: chain ends. Non-standard residues stand in square brackets, D forms with d. Residues, ends and D or L forms follow the SMILES beside them. Chains are numbered I, II in the order given. Actinocin(9to1) = Cc1c2oc3c(C)ccc(C(=O)[*:1])c3nc-2c(C(=O)[*:2])c(N)c1=O; NMeV = CN[CH](C(=O)O)C(C)C; Sar = CNCC(=O)O

Test: High-throughput drug toxicity screening in the BPDCN cell line Cal-1 (AID 1224825)
Settings: Cal-1 BPDCN cell viability, qHTS; at 45.8 µM (top of the series) unless noted
Excerpt: Blastic plasmacytoid dendritic cell neoplasm (BPDCN) is a rare, aggressive and largely incurable hematologic malignancy originating from plasmacytoid dendritic cells (pDCs). Although an initial response to chemotherapy is common, BPDCN prognosis is extremely poor and most patients relapse with drug-resistant disease leading to a median overall survival of ~1 year after diagnosis. To explore novel potential therapeutic strategies in BPDCN, we performed a high-throughput drug toxicity screening in BPDCN cell liens, using of a library of 1,912 small molecules, enriched for compounds that are either approved or in early stages of development for cancer therapy.
A total of 500 exponentially growing Cal-1 cells were seeded per well in 5 uL of media (RPMI + Glutamine, without phenol red plus10% FBS and 1X Pen/Strep) into 1536-well solid white high base tissue culture treated Greiner One Bio Plates (789173-F), using a multidrop combi dispenser and a small sterile cassette. Compounds and controls totaling 23nL per well (negative control DMSO and positive control 9.2 uM Bortezomib-final) were immediately added to the plates using a 1536 head pin tool from Kalypsys. The plates were then covered with stainless steel gasket lids from Kalypsys and incubated for 48 hours at 37C under 95% relative humidity with 5% CO2. After 48 hours, the plates were removed and allowed to reach room temperature before 3 uL of Cell Titer Glo reagent (Promega) were added using an Aurora Flying Reagent Dispenser Bioraptor. The plates were then spun at 1000 rpms to remove bubbles and incubated for 15 minutes at room temperature before reading on a ViewLux using a luminescent filter with a 10 second exposure. The relative luciferase units were used to calculated percent activity using DMSO as 100% and Bortezomib as 0%.

| Structure (SMILES) | viability (% of control) |
| --- | --- |
| Nc1nc(=O)n([C@H]2C[C@H](O)[C@@H](CO)O2)cc1F | 35.3% |
| O=C1c2c(O)cccc2[C@@H]([C@@H]2O[C@H](CO)[C@@H](O)[C@H](O)[C@H]2O)c2cc(CO)cc(O)c21 | 123% |
| CC(=O)SCC(Cc1ccccc1)C(=O)NCC(=O)OCc1ccccc1 (stereo not given) | 4.75% |
| OCCNC1CCCc2c1[nH]c1ccc(-c3ccccc3)cc21 (stereo not given) | 0.798% |
| Cc1c2oc3c(C)ccc(C(=O)NC4C(=O)NC(C(C)C)C(=O)N5CCCC5C(=O)N(C)CC(=O)N(C)C(C(C)C)C(=O)OC4C)c3nc-2c(C(=O)NC2C(=O)NC(C(C)C)C(=O)N3CCCC3C(=O)N(C)CC(=O)N(C)C(C(C)C)C(=O)OC2C)c(N)c1=O (stereo not given) (I: TVP[Sar][NMeV] / II: TVP[Sar][NMeV]; ester I:1-I:C, II:1-II:C; linker I:N-II:N via Actinocin(9to1); configuration not given here) | 1.96% |
| C=CCNC1=C2C[C@@H](C)C[C@H](OC)[C@@H](O)[C@@H](C)C=C(C)[C@H](OC(N)=O)[C@@H](OC)C=CC=C(C)C(=O)NC(=CC1=O)C2=O | 5.31% |
| O=C(O)CCCCC(CCSCc1ccccc1)SCc1ccccc1 (stereo not given) | 23.9% |
| CC(=O)O[C@H]1C[C@@H]2CC[C@H]3[C@H]4C[C@H]([N+]5(C)CCCCC5)[C@@H](OC(C)=O)[C@@]4(C)CC[C@@H]3[C@@]2(C)C[C@H]1[N+]1(C)CCCCC1 | 120% |
| C=C1C(=O)O[C@H]2[C@@H]1CCC(C)=CCC[C@@]1(C)O[C@@H]21 | 2.31% |
| O=C1NCCc2[nH]c(-c3ccncc3)cc21 | 12.4% |
| CC(C)(O)[C@H]1CC[C@@](C)([C@H]2[C@@H](O)C[C@@]3(C)[C@@H]4C[C@H](O[C@@H]5O[C@H](CO)[C@@H](O)[C@H](O)[C@@H]5O)[C@H]5C(C)(C)[C@@H](O[C@@H]6OC[C@@H](O)[C@H](O)[C@@H]6O)CC[C@@]56C[C@@]46CC[C@]23C)O1 | 112% |
| C[C@H]1C[C@H]2[C@@H]3CCC4=CC(=O)C=C[C@]4(C)[C@@H]3C(=O)C[C@]2(C)[C@@]1(O)C(=O)CO | 108% |
| Cn1c(Nc2ccc(C(F)(F)F)cc2)nc2cc(Oc3ccnc(-c4ncc(C(F)(F)F)[nH]4)c3)ccc21 | 13.2% |
| Cc1noc(-c2ccc(CSCCC(=O)O)cc2)c1NC(=O)OC(C)c1ccccc1Cl (stereo not given) | 103% |
| CC[C@H]1OC(=O)[C@H](C)[C@@H](O[C@H]2C[C@@](C)(OC)[C@@H](O)[C@H](C)O2)[C@H](C)[C@@H](O[C@@H]2O[C@H](C)C[C@H](N(C)C)[C@@H]2O)[C@](C)(OC)C[C@@H](C)C(=O)[C@H](C)[C@@H](O)[C@]1(C)O | 108% |
| Nc1ccc(C(=O)Nc2cccc(-c3nc(N4CCOCC4)c4oc5ncccc5c4n3)c2)cn1 | 4.11% |
| C=CC1=C(C(=O)O)N2C(=O)[C@@H](NC(=O)C(=NO)c3csc(N)n3)[C@H]2SC1 | 105% |
| CC(=CC(=O)Nc1ccccc1C(=O)O)c1ccc2ccccc2c1 | 77.7% |
| CC(C)(O)Cn1c(NC(=O)c2ccc(-c3cn[nH]c3)s2)nc2cc(CN3CCOCC3)ccc21 | 3.65% |
| Cn1cc(C=CC(=O)c2cccc(F)c2)cc1C=CC(=O)NO | 4.87% |

| Structure (SMILES) | viability (% of control) |
| --- | --- |
| CCCNC(=O)[C@H]1O[C@H]1C(=O)N[C@H](C(=O)N1CCC[C@@H]1C(=O)OC)C(C)CC (stereo not given in full) | 8.18% |
| C[C@H](NC(=O)[C@@H](O)c1cc(F)cc(F)c1)C(=O)N[C@@H]1C(=O)N(C)c2ccccc2-c2ccccc21 | 103% |
| C[C@@H](Cc1cc2c(c(C(N)=O)c1)N(CCCO)CC2)NCCOc1ccccc1OCC(F)(F)F | 97.3% |
| C[C@H]1COc2c(N3CCN(C)CC3)c(F)cc3c(=O)c(C(=O)O)cn1c23 | 100% |
| CCN1CCN(C(=O)N[C@H](C(=O)N[C@@H]2C(=O)N3C(C(=O)O)=C(CSc4nnnn4C)CS[C@@H]23)c2ccc(O)cc2)C(=O)C1=O | 113% [at 15.3 µM] |
| CC(=O)OCC(=O)[C@@]12N=C(C)O[C@H]1C[C@H]1[C@@H]3CCC4=CC(=O)C=C[C@]4(C)[C@@H]3[C@@H](O)C[C@@]12C | 57.7% |
| CCCCCCCCCCCCCCCC(=O)OC[C@@H](NC(=O)C(Cl)Cl)[C@H](O)c1ccc([N+](=O)[O-])cc1 | 117% |
| COc1cccc2c1C(=O)c1c(O)c3c(c(O)c1C2=O)C[C@@](O)(C(=O)CO)C[C@@H]3O[C@H]1C[C@H](N)[C@@H](O)[C@H](C)O1 | 4.51% |
| COC(=O)[C@H](CCCN=C(N)N)NS(=O)(=O)c1ccc(C)cc1 | 104% |
| CC(C)Oc1ccc(C(=O)N[C@H](CNC(=O)CN(C)C)Cc2ccc(-c3cn4cccc([C@H](C)O)c4n3)cc2)cc1Cl | 18.5% |
| CCCNS(=O)(=O)Nc1ncnc(OCCOc2ncc(Br)cn2)c1-c1ccc(Br)cc1 | 117% |
| N#Cc1cc(NC(=O)Nc2nnc(-c3ccncc3)s2)ccc1-c1cn[nH]c1 | 111% |
| C[C@@H]1CC[C@@]2(OC1)OC1CC3C4CC=C5CC(O)CCC5(C)C4CCC3(C)C1[C@@H]2C (stereo not given in full) | 115% |
| CC[C@H](CC[C@@H](C)[C@H]1CC[C@H]2[C@@H]3CC=C4C[C@@H](O)CC[C@]4(C)[C@@H]3CC[C@]12C)C(C)C | 107% |
| Cc1cc(-c2nnc3n2CCCCC3)c(C)n1-c1ccccc1 | 98.4% |
| COC(=O)[C@@H]1[C@H]2C[C@@H]3c4[nH]c5ccccc5c4CCN3C[C@@H]2CC[C@@H]1O | 21.8% |
| Cn1cc(C[C@@H](N)C(=O)O)c2ccccc21 | 126% [at 23.2 µM] |
| O=[N+]([O-])c1cn2c(n1)OC[C@@H](OCc1ccc(OC(F)(F)F)cc1)C2 | 105% |
| N[C@H]1CN(c2c(F)cc3c(=O)c(C(=O)O)cn(C4C[C@@H]4F)c3c2Cl)CC12CC2 (stereo not given in full) | 92.9% |
| CCNC(=O)c1cc2c(-c3cc(OCCN4CCCC4)c(Cl)cc3Cl)nc(N)nc2s1 | 13.8% |
